Assay results as given in PubChem BioAssay (NCI).
This is part of a sample that, as a whole, favours compounds with a hit. Of some 79,000 tested, about 15% had one in any assay. No stated cut-off is given here; in the data, active means growth inhibition above about 70%; inactive means the rest.

What was measured:
[1] = NCI Yeast Anticancer Drug Screen. Data for the rad50 strain (AID 155);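 further: 0% = growth of vehicle-only cultures of the same strain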; conditions: S. cerevisiae rad50 strain growth inhibition; at 50.0 µM; active compounds read high
How it was run: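 Relative growth inhibition (compound vs vehicle) was measured in yeast with a defined repair-gene alteration.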

[2] = NCI Yeast Anticancer Drug Screen. Data for the mec2-1 strain (AID 157); conditions: S. cerevisiae mec2-1 strain, at 50.0 µM, active compounds read high
How it was run: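 Using mec2-1 yeast: add compound, measure growth, express inhibition versus vehicle-treated cultures.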

[3] = NCI Yeast Anticancer Drug Screen. Data for the sgs1 mgt1 strain (AID 161);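 further: 0% = growth of cultures given vehicle only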; conditions: S. cerevisiae sgs1 mgt1 strain, at 50.0 µM, active compounds read high
How it was run: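 This yeast growth screen uses a strain with defined DNA-repair lesions; compound-treated growth is compared with vehicle-treated growth.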

[4] = NCI Yeast Anticancer Drug Screen. Data for the bub3 strain (AID 167); conditions: S. cerevisiae bub3 mutant strain, at 50.0 µM, active compounds read high
How it was run: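 Screening used yeast with an engineered genetic alteration affecting cell cycle control. Compound-exposed cultures were compared with vehicle cultures, and reduced growth was taken as inhibition.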

[5] = NCI Yeast Anticancer Drug Screen. Data for the mlh1 rad18 strain (AID 175); conditions: S. cerevisiae mlh1 rad18 strain growth inhibition; at 50.0 µM; active compounds read high
How it was run: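 Steps: expose repair-defective yeast to compound; measure growth; express inhibition against vehicle-treated controls.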

Measured: growth inhibition

CCCC(CO)OC(=O)Nc1ccc(-c2ccccc2)cc1 (stereo not drawn)
inactive: [1] -7.75% | [2] -1.1% | [3] -2.15% | [4] 27.4% | [5] 11.9%

CCOC(=O)C(C#N)=C(CC)CC
inactive: [1] -4% | [2] -12.3% | [3] -9.2% | [4] -12.1% | [5] -0.2%

O=C(/C=C(\Cl)c1ccc2c(c1)OCO2)OC/C=C\c1ccc2c(c1)OCO2
inactive: [1] 30.9% | [2] 9.55% | [3] 25.1% | [4] -7.4% | [5] 19.2%

Cc1ccc(S(=O)(=O)OC(c2ccc(Cl)cc2Cl)C2OC(=O)c3ccccc32)cc1 (stereo not drawn)
inactive: [1] 23.3% | [2] -12.4% | [3] 16.9% | [4] 15% | [5] 21.4%

COc1cc(C(=O)C/C(CCC(=O)Nc2ccccc2[N+](=O)[O-])=N\NC(=O)C(N)=O)ccc1O
inactive: [1] -20.5% | [2] 9.8% | [3] -47.4% | [5] -24.4%

CC(C)C(O)(C(=O)OCC1=CC[N+]2(C)CCC(O)C12)C(C)O (stereo not drawn)
inactive: [1] 27.6% | [2] -15.3% | [3] 11.4% | [4] -3.2% | [5] 1.95%

CCCCN(C)CC(C)O (stereo not drawn)
inactive: [1] -10.7% | [2] -12.2% | [3] -13.8% | [4] 4.85% | [5] -22.2%

Nc1cccc2c1C(=O)OC2=O
inactive: [1] -6.6% | [2] -6.2% | [3] -10.2% | [4] -3.45% | [5] 3.85%

O=C1OC(c2ccc(Cl)cc2)=N/C1=C\c1c(Cl)cccc1Cl
inactive: [1] 6.9% | [2] -1.3% | [3] 11.9% | [4] 5.9% | [5] -13.7%

O=C1CCCC(=O)N1CCCO
inactive: [1] 10.1% | [2] -6.4% | [3] -24.2% | [4] -6.4% | [5] 6.5%

O=[N+]([O-])C(C=C(n1nnc2ccccc21)n1nnc2ccccc21)=C(n1nnc2ccccc21)n1nnc2ccccc21
inactive: [1] -20.1% | [2] -2.75% | [3] 16.7% | [4] -6.45% | [5] 5.35%

COC(=O)C(C#N)C1NC(=O)c2ccccc21 (stereo not drawn)
inactive: [1] 9.75% | [2] -2.4% | [3] 10.2% | [4] -8.3% | [5] 7.15%

CC1=CC[C@](C)(O)[C@@]2(C)CC[C@H]3C(=C(C)C)C(=O)C[C@]3(C)C[C@H]12
inactive: [1] 9% | [2] 1.3% | [3] 19.9% | [4] 10.2% | [5] 17.5%

NCCN.O=C([O-])CN1CCOCC1.[OH-].[Pt+4]
inactive: [1] 8.9% | [2] -5.25% | [3] -29.9% | [4] -13.7% | [5] -19.9%

O=C(NC1CCCCC1)Oc1ccc[nH]c1=O
inactive: [1] -14.8% | [2] -16.8% | [3] -13.6% | [4] 2.25% | [5] -1.25%

CC1(C)N=C(C(N)=O)c2ncn(CCCO)c2N1
inactive: [1] -13.5% | [2] -12.6% | [3] -48.4% | [4] -0.35% | [5] -6.8%

OCC(CN1CCCCC1)(CN1CCCCC1)CN1CCCCC1
inactive: [1] -47.8% | [2] -68.7% | [3] -14.6% | [4] -5.2% | [5] -32.4%

CCO/C(C)=N/n1c(C)nc2[nH]ncc2c1=O
inactive: [1] 1.55% | [2] -10.8% | [3] 5.55% | [4] 11.7% | [5] 17.9%

O=C1CC2CCCCC2CC1c1ccc(OCc2ccccc2)c(OCc2ccccc2)c1 (stereo not drawn)
inactive: [1] -6.7% | [2] -0.25% | [3] 23.6% | [4] -3.55% | [5] -13.7%

NC(=O)OCc1c(-c2ccccc2)nn(-c2ccccc2)c1COC(N)=O
inactive: [1] -26.2% | [2] -31% | [3] -18.5% | [4] 1.05% | [5] -16.2%

Nc1nc(-c2ccc([N+](=O)[O-])cc2)cc(-c2cc(-c3ccc([N+](=O)[O-])cc3)nc(N)n2)n1
inactive: [1] 5.05% | [2] 6.7% | [3] -9.8% | [4] -17.4% | [5] 6.6%

COc1ccc(/C=C2/CSCC3=C2NC(=S)NC3c2ccc(OC)c(OC)c2OC)c(OC)c1OC (stereo not drawn)
inactive: [1] 12.8% | [2] 13.9% | [3] 37% | [4] 48.4% | [5] 10.9%

COc1c(C)c2nc3ccccc3[nH]c2c2c(=O)ccnc12
inactive: [1] -3.8% | [2] -29.6% | [3] -12.4% | [4] -21.9% | [5] 46.1%

CCCCCCCC/C=C/CCCCCC1CCCC(C)N1 (stereo not drawn)
inactive: [1] 26.9% | [2] -20.6% | [3] 2.3% | [4] -11.2% | [5] -2.55%

COC(=O)CC1(C(=O)OC)Nc2ccc(Cl)cc2C(=O)O1 (stereo not drawn)
inactive: [1] -2.55% | [2] 1.85% | [3] 12.5% | [4] -9.5% | [5] -11.8%

O=C1OCC(O)C(O)C(O)C(O)C1O (stereo not drawn)
inactive: [1] 36.1% | [2] 27.3% | [3] 26.2% | [4] 38.4% | [5] 39.7%

CCC1CC2CCC(c3cc4c(cc3OC)N(C)C3C(O)(C(=O)OC)C(OC(C)=O)C5(CC)C=CCN6CCC43C65)c3[nH]c4ccccc4c3CCN(C1)C2 (stereo not drawn)
inactive: [1] 2.65% | [2] 6.65% | [3] 12.4% | [4] -3.35% | [5] 18.9%

CCOC(=O)c1cnc2ccc(OC)cc2c1
inactive: [1] 0.7% | [2] 0.7% | [3] -6.35% | [4] 35.5% | [5] 18.3%

COc1c2occc2c(N)c2ccc(=O)oc12
inactive: [1] -5.95% | [2] -4.4% | [3] -8.2% | [4] -1.55% | [5] -9.95%

CCCCNC(=O)C1C(=O)N(CCCC)C(=O)/C1=N\N (stereo not drawn)
inactive: [1] -1.45% | [2] 26.4% | [3] 8.5% | [4] 0.35%

N#CCCC(C(=O)O)C(=O)CN1C(=O)c2ccccc2C1=O (stereo not drawn)
inactive: [1] 5.15% | [2] -7.95% | [3] 0.4% | [4] 0.4% | [5] 7.6%

O=C(CC(c1ccccc1)C1CCCN(c2ccccc2)S1(=O)=O)c1ccccc1 (stereo not drawn)
inactive: [1] 26.6% | [2] 1.2% | [3] 11.1% | [4] -3.05% | [5] 23.1%
